Results on 16 molecules are retold here after PubChem BioAssay.

Test [1] in a line: Wnt pathway potentiators raising nuclear beta-catenin – imaging, WNT3A-conditioned medium, mouse C2C12, NPC library, primary screen (AID 1117326; in the data active means nuclear beta-catenin stimulation mostly above about 4.2%, no sharp cut-off; inactive means mostly below about 10%; further: reference of the scale not given here). Conditions: stronger effect = higher value.
Test [2] can be described thus: stimulators of insulin release from INS-1E, primary screen, cell-based, 5 mM glucose, NPC library (AID 1117329;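 active means compound raises insulin release from rat beta cells at 5 mM glucose, no numeric limit stated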; further: reference of the scale not given here). The settings on record: rat INS-1E insulin secretion, at 10 µM, stronger effect = higher value.
Test [3] can be described thus: growth inhibition of GSK3B-pretreated HCT116 cells – cell-based, CellTiter-Glo, 0.2 to 20 µM (AID 1117336;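 active means compounds lowering colon cancer cell viability after pretreatment blocking the GSK3B kinase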). The settings on record: HCT116 viability after GSK3B inhibitor, at 20 µM, stronger effect = higher value. Background: In ATP-based viability assays light output follows the ATP content of the culture.
Test [4] can be described thus: inhibition of endothelial tube formation, primary screen, imaging, VEGF stimulated, CD31 staining, tube area, NPC library (AID 1117340;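 active means compound that reduces growth-factor-driven endothelial tube area in a mixed cell culture, no cutoff stated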). The settings on record: VEGF-stimulated ADSC/ECFC co-culture, at 10 µM, stronger effect = higher value.
Test [5] is described as follows: GLP1 release stimulators, primary, NCI-H716, NPC library (AID 1117341;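 active means compound raises GLP1 secretion from the human gut endocrine cells, with no numeric limit stated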; further: reference of the scale not given here). Conditions: NCI-H716 cells, at 10 µM, stronger effect = higher value.
Test [6] in a line: HCT116 colon cancer cell growth inhibition, primary screen, CellTiter-Glo luminescence, NPC library (AID 1117342;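 active means compounds that lower survival of HCT116 colon cancer cells in the luminescence readout, no numeric limit stated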). The settings on record: at 20 µM (top of the series).
Test [7] in a line: reduced SW480 viability measured with CellTiter-Glo, NPC library, primary (AID 1117343). The settings on record: CellTiter-Glo luminescence; at 20 µM (top of the series).
The nature of test [8]: NPC library primary testing for decreased DLD-1 cell viability via CellTiter-Glo (AID 1117346;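 active means compounds that lower survival of DLD-1 colon cancer cells in the luminescence readout, no cutoff given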). The settings on record: DLD-1 viability, CellTiter-Glo luminescence; at 20 µM (top of the series).

Each structure is given as a SMILES string. Active and inactive are the calls of the source.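 How the source made its calls, unless noted: active means compounds that lower viability of the colon cancer cells in the luminescence readout, with no numeric limit stated; inactive means the rest.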

Turning to `Cc1cccc(C)c1NC(=O)c1cc(S(N)(=O)=O)c(Cl)cc1O`, the nuclear beta-catenin stimulation in test [1] (at 10 µM) was -1.8% (inactive); in test [1] (stimulation, at 2 µM), 0.7%. Further, in test [2], the insulin secretion stimulation is -1.9% (inactive). Further, the viability decrease in test [3] was -8.6% (inactive). For the same molecule, the tube area decrease in test [4] is -2.4% (inactive). For the same molecule, the GLP1 secretion stimulation in test [5] was -2.3% (inactive). Further, in test [6], the inhibition of viability is -3.4% (inactive). The viability decrease (inhibition) in test [7] is 3.4% (inactive); in test [8] it was -5.4% (inactive).

On to `CC(C)(C)C1CCC(CC2=C(O)c3ccccc3C(=O)C2=O)CC1` (centres undefined), for which the nuclear beta-catenin stimulation in test [1] (at 10 µM) was 2% (inactive); in test [1] (stimulation, at 2 µM), -0.5%. Besides, the insulin secretion stimulation in test [2] is -0.2% (inactive). The viability decrease in test [3] is 110% (active). In addition, the tube area decrease in test [4] was 109% (active). The GLP1 secretion stimulation in test [5] is 5.8% (inactive). Besides, in test [6], the inhibition of viability was 106% (active). Moreover, the viability decrease (inhibition) was 140% (active) in test [7] and 98.4% (active) in test [8].

Consider `Fc1ccc(C(c2ccc(F)cc2)N2CCNCC2)cc1`, for which the nuclear beta-catenin stimulation is -0.2% (inactive) in test [1] (at 10 µM) and 0.1% in test [1] (stimulation, at 2 µM). Moreover, the insulin secretion stimulation in test [2] was 16.6% (inactive). For the same molecule, the viability decrease in test [3] is 29.7% (inactive). Further, the tube area decrease in test [4] was 13.9% (inactive). Further, the GLP1 secretion stimulation in test [5] was 7.5% (inactive). Moreover, the inhibition of viability in test [6] was 79.8% (active). Further, the values for the viability decrease (inhibition) in test [7] and in test [8] were 72.4% (active) and 25.2% (inactive), respectively.

For `COc1cc(C(=S)N2CCOCC2)ccc1O`, the nuclear beta-catenin stimulation in test [1] (at 10 µM) was 1.6% (inactive); in test [1] (stimulation, at 2 µM), 0%. Besides, the insulin secretion stimulation in test [2] was 3.9% (inactive). The viability decrease in test [3] is -5.7% (inactive). In addition, the tube area decrease in test [4] is 1.9% (inactive). The GLP1 secretion stimulation in test [5] is -3.6% (inactive). Besides, the inhibition of viability in test [6] was -4.3% (inactive). The viability decrease (inhibition) was -4.6% (inactive) in test [7] and -2.7% (inactive) in test [8].

Take `O=S(O)CO`: the nuclear beta-catenin stimulation in test [1] (at 10 µM) was 2.1% (inactive); in test [1] (stimulation, at 2 µM), 0.9%. For the same molecule, the insulin secretion stimulation in test [2] was 0.6% (inactive). Besides, in test [3], the viability decrease is -7.1% (inactive). Further, in test [4], the tube area decrease is 9.9% (inactive). Besides, the GLP1 secretion stimulation in test [5] is -1.1% (inactive). In addition, the inhibition of viability in test [6] is -0.4% (inactive). For the same molecule, the results for the viability decrease (inhibition) in test [7] and in test [8] were -0.9% (inactive) and 2.7% (inactive), respectively.

Consider `COc1ccc(OC(=O)N(CC(=O)O)Cc2ccc(OCCc3nc(-c4ccccc4)oc3C)cc2)cc1`, for which the nuclear beta-catenin stimulation in test [1] (at 10 µM) was 1% (inactive); in test [1] (stimulation, at 2 µM) it was -0.5%. Moreover, the insulin secretion stimulation in test [2] is -0.3% (inactive). In addition, the viability decrease in test [3] is 100% (active). Besides, the tube area decrease in test [4] is -9% (inactive). In addition, in test [5], the GLP1 secretion stimulation is 51.7% (active). For the same molecule, the inhibition of viability in test [6] is 86.4% (active). Moreover, the viability decrease (inhibition) is 105% (active) in test [7] and 91.5% (active) in test [8].

`CC(C)C(=O)Nc1cccc(C2CN3CCSC3=N2)c1` (centres undefined): the nuclear beta-catenin stimulation was 1.5% (inactive) in test [1] (at 10 µM) and 1.8% in test [1] (stimulation, at 2 µM). Further, the insulin secretion stimulation in test [2] was -0.5% (inactive). Moreover, in test [3], the viability decrease was -30.9% (inactive). Further, the tube area decrease in test [4] is -4.2% (inactive). Further, in test [5], the GLP1 secretion stimulation is 5% (inactive). In test [6], the inhibition of viability was 4.17% (inactive). Moreover, the results for the viability decrease (inhibition) in test [7] and in test [8] were 13% (inactive) and -14.4% (inactive), respectively.

Consider `CCC(C(=O)OCCN(CC)CC)c1ccccc1` (centres undefined), for which the nuclear beta-catenin stimulation in test [1] (at 10 µM) was 1.2% (inactive); in test [1] (stimulation, at 2 µM), -0.6%. Further, in test [2], the insulin secretion stimulation was 1.3% (inactive). Besides, the viability decrease in test [3] was -8.4% (inactive). The tube area decrease in test [4] is -11.9% (inactive). Besides, the GLP1 secretion stimulation in test [5] was -2.1% (inactive). Moreover, the inhibition of viability in test [6] was -0.3% (inactive). Besides, the viability decrease (inhibition) in test [7] was 4.5% (active); in test [8] it was -11.1% (inactive).

Consider `CC(NC(CCc1ccccc1)C(=O)O)C(=O)N1C(=O)N(C)CC1C(=O)O` (centres undefined), for which the nuclear beta-catenin stimulation was -1.2% (inactive) in test [1] (at 10 µM) and 1.8% in test [1] (stimulation, at 2 µM). In test [2], the insulin secretion stimulation was 5.3% (inactive). Also, the viability decrease in test [3] is -39.7% (inactive). In addition, the tube area decrease in test [4] is 6% (inactive). Further, the GLP1 secretion stimulation in test [5] is -5.4% (inactive). In addition, the inhibition of viability in test [6] is 2.8% (inactive). The viability decrease (inhibition) is 4.5% (inactive) in test [7] and -6% (inactive) in test [8].

Take `CCCCCCCCCCCCCCCC[n+]1ccccc1`: the nuclear beta-catenin stimulation is -2.9% (inactive) in test [1] (at 10 µM) and 5.4% in test [1] (stimulation, at 2 µM). Moreover, in test [2], the insulin secretion stimulation was 46% (active). Besides, the viability decrease in test [3] was 56% (active). In test [4], the tube area decrease is 104% (active). Also, the GLP1 secretion stimulation in test [5] was 72.8% (active). In addition, the inhibition of viability in test [6] is 112% (active). The values for the viability decrease (inhibition) in test [7] and in test [8] were 112% (active) and 60.9% (active), respectively.

For `Cc1[nH]cnc1C[C@H]1CCc2c(C)c3ccccc3n2C1=O`, the nuclear beta-catenin stimulation in test [1] (at 10 µM) is 9.2% (inactive); in test [1] (stimulation, at 2 µM), 0.9%. The insulin secretion stimulation in test [2] is -0.4% (inactive). Further, the viability decrease in test [3] was 57.2% (active). Besides, the tube area decrease in test [4] is 55% (active). For the same molecule, the GLP1 secretion stimulation in test [5] is -2.3% (inactive). Besides, the inhibition of viability in test [6] was 92.8% (active). The viability decrease (inhibition) was 69.2% (active) in test [7] and 65.3% (active) in test [8].

`C[C@@H](O)[C@H]1C(=O)N2C(C(=O)[O-])=C(SC3Cn4cnc[n+]4C3)[C@H](C)[C@H]12` (some centres undefined): the nuclear beta-catenin stimulation is -0.3% (inactive) in test [1] (at 10 µM) and -2.1% in test [1] (stimulation, at 2 µM). The insulin secretion stimulation in test [2] was 6.4% (inactive). For the same molecule, the viability decrease in test [3] is -16.5% (inactive). Besides, in test [4], the tube area decrease was -9.3% (inactive). Moreover, the GLP1 secretion stimulation in test [5] was 0.8% (inactive). In addition, in test [6], the inhibition of viability is 15.4% (inactive). The results for the viability decrease (inhibition) in test [7] and in test [8] were -6.5% (inactive) and 5.3% (inactive), respectively.

Regarding `Oc1cccc(-c2c3nc(c(-c4cccc(O)c4)c4ccc([nH]4)c(-c4cccc(O)c4)c4nc(c(-c5cccc(O)c5)c5ccc2[nH]5)CC4)C=C3)c1`, the nuclear beta-catenin stimulation was 24.3% (inactive) in test [1] (at 10 µM) and -1.7% in test [1] (stimulation, at 2 µM). In addition, the insulin secretion stimulation in test [2] is -1.15% (inactive). Moreover, the viability decrease in test [3] was 95.2% (active). In addition, the tube area decrease in test [4] was -79.5% (inactive). For the same molecule, in test [5], the GLP1 secretion stimulation is 13.6% (inactive). Moreover, in test [6], the inhibition of viability is 109% (active). For the same molecule, the viability decrease (inhibition) in test [7] was 141% (active); in test [8], 95.7% (active).

On to `CCCC(O)C(CC)CO` (centres undefined), for which the nuclear beta-catenin stimulation in test [1] (at 10 µM) is -0.6% (inactive); in test [1] (stimulation, at 2 µM) it was 1.4%. Also, the insulin secretion stimulation in test [2] was -1.8% (inactive). Besides, the viability decrease in test [3] is -18.3% (inactive). In test [4], the tube area decrease was 16.6% (inactive). For the same molecule, the GLP1 secretion stimulation in test [5] was -0.4% (inactive). Also, the inhibition of viability in test [6] was 3.33% (inactive). The viability decrease (inhibition) in test [7] was 2.8% (inactive); in test [8], 2.4% (inactive).

Consider `CCN(CC)CCSC(=O)C(c1ccccc1)c1ccccc1`, for which the nuclear beta-catenin stimulation was 7.2% (inactive) in test [1] (at 10 µM) and 2.8% in test [1] (stimulation, at 2 µM). For the same molecule, in test [2], the insulin secretion stimulation is 15.8% (inactive). Moreover, the viability decrease in test [3] was 6.7% (inactive). The tube area decrease in test [4] is 3.2% (inactive). Besides, in test [5], the GLP1 secretion stimulation is 9.6% (inactive). In test [6], the inhibition of viability is 1% (inactive). The figures for the viability decrease (inhibition) in test [7] and in test [8] were 5.1% (inactive) and 1.5% (inactive), respectively.

As for `CC(O)COc1ccccc1` (centres undefined), the nuclear beta-catenin stimulation was -0.1% (inactive) in test [1] (at 10 µM) and 1.5% in test [1] (stimulation, at 2 µM). Besides, in test [2], the insulin secretion stimulation is -0.2% (inactive). Also, the viability decrease in test [3] is -28.5% (inactive). In addition, the tube area decrease in test [4] was 11.1% (inactive). The GLP1 secretion stimulation in test [5] was 0.5% (inactive). In addition, in test [6], the inhibition of viability was -11.1% (inactive). Further, the viability decrease (inhibition) in test [7] was -146% (inactive); in test [8], -19.2% (inactive).
